Drawing on paper PMC7862700, “An all-to-all approach to the identification of sequence-specific readers for epigenetic DNA modifications on cytosine”, this text covers binding signal for nine sequences.

Common to all, as to experiment: DAPPL (digital affinity profiling via proximity ligation, sequencing); 10 mM Tris-HCl pH 7.5, 50 mM NaCl, 1 mM DTT, 4% glycerol, room temperature, 30 min; GST-TFs on glutathione beads, 16-mer random dsDNA library, 0.1% formaldehyde crosslink after washing; high values mean tight binding
Common to all, as to settings: protein: recombinant; tags: N-terminal GST; dsDNA, one strand shown

Experiment [1] deals with T1, FLI1 (Homo sapiens, UniProt Q01543 1-452).
T1 sequence: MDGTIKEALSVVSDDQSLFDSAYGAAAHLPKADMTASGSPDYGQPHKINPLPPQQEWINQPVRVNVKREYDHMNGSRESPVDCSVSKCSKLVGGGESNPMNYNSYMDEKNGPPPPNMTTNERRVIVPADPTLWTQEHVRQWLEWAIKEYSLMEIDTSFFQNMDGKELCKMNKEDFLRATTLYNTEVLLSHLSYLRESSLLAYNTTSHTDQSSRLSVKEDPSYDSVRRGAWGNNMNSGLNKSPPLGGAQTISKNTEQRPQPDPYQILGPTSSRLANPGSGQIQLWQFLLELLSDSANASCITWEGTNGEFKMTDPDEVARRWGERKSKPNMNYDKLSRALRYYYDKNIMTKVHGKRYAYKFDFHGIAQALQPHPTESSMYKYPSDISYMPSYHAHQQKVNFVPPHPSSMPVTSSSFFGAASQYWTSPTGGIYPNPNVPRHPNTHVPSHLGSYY
In outline:
(§1)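 Human transcription factors carrying a GST fusion were produced in yeast, bound to glutathione beads, tagged with DNA barcodes and pooled together with a tag-only sample. Each pool was held with 200 nmole of a random double-stranded 16-mer DNA library in Tris/NaCl/DTT/glycerol buffer for 30 min at room temperature, then washed, crosslinked in 0.1% formaldehyde, proximity-ligated with BsaI/T4 ligase (1 h, 37 °C), PCR-amplified and sequenced on an Illumina NextSeq500. Binding signal is the read frequency of each hexamer for a given factor divided by its frequency in the tag-only sample.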

Experiment [2] concerns the target T2, GABPA (Homo sapiens, UniProt Q06546 1-454).
T2 sequence: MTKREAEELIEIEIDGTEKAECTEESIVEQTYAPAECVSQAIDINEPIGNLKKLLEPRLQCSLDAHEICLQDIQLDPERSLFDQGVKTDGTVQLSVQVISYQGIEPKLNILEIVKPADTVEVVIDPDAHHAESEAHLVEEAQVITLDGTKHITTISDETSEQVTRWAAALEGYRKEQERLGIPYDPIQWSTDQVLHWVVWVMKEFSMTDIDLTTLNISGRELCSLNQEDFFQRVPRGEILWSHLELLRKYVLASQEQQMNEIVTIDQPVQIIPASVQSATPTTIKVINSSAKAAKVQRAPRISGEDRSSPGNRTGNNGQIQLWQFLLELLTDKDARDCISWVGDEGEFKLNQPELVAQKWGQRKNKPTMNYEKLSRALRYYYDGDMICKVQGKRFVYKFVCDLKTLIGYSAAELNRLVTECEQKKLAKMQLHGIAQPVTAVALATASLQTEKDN
In outline: as §1

Experiment [3] addresses T3, ERG (Homo sapiens, UniProt P11308 1-479).
T3 sequence: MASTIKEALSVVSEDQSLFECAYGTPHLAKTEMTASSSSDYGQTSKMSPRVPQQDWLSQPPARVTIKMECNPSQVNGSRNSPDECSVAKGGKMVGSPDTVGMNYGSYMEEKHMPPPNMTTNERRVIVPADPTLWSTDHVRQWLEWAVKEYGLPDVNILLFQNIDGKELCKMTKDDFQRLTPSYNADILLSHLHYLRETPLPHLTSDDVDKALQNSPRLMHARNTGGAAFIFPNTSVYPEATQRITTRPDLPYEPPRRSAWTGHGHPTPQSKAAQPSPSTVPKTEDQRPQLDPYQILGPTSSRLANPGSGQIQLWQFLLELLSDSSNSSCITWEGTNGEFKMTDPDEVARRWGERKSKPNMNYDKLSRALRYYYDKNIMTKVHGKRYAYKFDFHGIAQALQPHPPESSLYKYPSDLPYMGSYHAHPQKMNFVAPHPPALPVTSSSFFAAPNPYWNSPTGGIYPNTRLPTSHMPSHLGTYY
The procedure, abridged:
as §1

Experiment [4] concerns the target ELF1 (Homo sapiens, UniProt P32519 1-619). The procedure, abridged: as §1
Experiment [5] has as its target T4, EHF (Homo sapiens, UniProt Q9NZC4 1-300).
T4 sequence: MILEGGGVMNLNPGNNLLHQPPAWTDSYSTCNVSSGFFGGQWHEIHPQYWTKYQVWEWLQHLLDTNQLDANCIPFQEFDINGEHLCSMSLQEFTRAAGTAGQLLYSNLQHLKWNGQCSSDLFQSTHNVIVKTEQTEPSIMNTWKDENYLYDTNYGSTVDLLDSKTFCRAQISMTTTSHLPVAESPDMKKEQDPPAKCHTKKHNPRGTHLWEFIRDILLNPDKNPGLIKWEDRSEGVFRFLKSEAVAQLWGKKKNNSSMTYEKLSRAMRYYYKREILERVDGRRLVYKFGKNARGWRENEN
In outline:
as §1

For experiment [6], the target named is SPI1 (Homo sapiens, UniProt P17947 1-270). In outline:
as §1

Experiment [7] concerns the target SPIB (Homo sapiens, UniProt Q01892 1-262). The procedure, abridged:
as §1

The target in experiment [8] is T5, ELK3 (Homo sapiens, UniProt P41970 1-407).
T5 sequence: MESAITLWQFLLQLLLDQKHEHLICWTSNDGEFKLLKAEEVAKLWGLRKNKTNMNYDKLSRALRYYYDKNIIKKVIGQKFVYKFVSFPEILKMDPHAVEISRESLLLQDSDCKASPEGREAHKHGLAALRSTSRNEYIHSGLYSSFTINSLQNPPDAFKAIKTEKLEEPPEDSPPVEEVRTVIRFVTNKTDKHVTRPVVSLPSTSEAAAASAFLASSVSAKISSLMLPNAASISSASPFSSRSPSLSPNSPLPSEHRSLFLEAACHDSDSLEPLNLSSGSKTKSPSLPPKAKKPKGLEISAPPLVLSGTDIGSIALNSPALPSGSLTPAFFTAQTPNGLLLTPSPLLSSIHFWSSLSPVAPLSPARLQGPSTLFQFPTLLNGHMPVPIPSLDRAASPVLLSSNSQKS
The procedure, abridged: as §1

In experiment [9] the target is T6, ELK1 (Homo sapiens, UniProt P19419 1-428).
T6 sequence: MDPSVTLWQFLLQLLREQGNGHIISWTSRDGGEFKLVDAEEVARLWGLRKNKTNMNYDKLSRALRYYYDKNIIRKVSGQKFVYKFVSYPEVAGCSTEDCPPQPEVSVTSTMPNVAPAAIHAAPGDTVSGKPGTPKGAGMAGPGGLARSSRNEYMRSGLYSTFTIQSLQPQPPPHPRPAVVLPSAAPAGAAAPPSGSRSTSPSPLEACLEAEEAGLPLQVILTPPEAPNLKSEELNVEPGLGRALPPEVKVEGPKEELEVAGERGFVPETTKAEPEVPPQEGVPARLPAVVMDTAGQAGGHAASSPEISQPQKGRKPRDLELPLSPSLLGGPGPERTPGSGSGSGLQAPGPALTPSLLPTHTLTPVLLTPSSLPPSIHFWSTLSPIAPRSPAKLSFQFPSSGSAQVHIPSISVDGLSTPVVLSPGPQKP
The procedure, abridged:
as §1

Chain of ELF1 (P32519 whole entry): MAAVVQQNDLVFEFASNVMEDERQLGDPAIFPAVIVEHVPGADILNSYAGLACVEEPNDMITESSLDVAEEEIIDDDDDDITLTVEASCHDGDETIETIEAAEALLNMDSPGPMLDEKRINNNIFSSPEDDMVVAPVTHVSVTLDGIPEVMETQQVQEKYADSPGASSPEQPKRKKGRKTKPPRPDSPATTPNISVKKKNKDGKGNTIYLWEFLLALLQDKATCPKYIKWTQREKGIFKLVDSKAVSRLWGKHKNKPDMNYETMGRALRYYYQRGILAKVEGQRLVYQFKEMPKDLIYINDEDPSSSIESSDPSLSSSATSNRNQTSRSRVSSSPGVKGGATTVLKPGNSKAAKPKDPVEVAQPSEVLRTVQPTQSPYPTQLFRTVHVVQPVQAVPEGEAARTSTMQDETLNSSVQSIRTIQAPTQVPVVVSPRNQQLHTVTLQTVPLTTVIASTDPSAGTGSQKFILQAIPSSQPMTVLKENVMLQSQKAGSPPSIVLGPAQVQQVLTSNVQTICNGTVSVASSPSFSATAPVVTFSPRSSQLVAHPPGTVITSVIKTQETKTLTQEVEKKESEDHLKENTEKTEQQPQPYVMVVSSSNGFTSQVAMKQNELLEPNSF
Chain of SPIB (Q01892 whole entry): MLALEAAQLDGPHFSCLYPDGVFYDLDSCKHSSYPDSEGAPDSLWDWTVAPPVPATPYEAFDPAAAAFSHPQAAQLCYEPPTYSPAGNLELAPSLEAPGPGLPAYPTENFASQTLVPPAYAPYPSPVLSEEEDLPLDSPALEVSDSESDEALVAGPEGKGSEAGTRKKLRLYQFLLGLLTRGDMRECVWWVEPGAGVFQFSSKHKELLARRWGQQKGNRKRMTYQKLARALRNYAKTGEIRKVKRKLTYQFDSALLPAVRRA

On to CATTAC, for which the binding signal is 1.09 fold enrichment (6-mer frequency, TF over GST control) in experiment [1]; 1.2 fold enrichment (6-mer frequency, TF over GST control) in [2]; 1.06 fold enrichment (6-mer frequency, TF over GST control) in experiment [3]; 1.17 fold enrichment (6-mer frequency, TF over GST control) in [4]; 1.13 fold enrichment (6-mer frequency, TF over GST control) in experiment [5]; 1.1 fold enrichment (6-mer frequency, TF over GST control) in [6]. Besides, the binding signal in experiment [7] was 1.17 fold enrichment (6-mer frequency, TF over GST control); in [8] it was 1.15 fold enrichment (6-mer frequency, TF over GST control).
TTTAGT: the binding signal in experiment [1] is 1.13 fold enrichment (6-mer frequency, TF over GST control); in experiment [2] it was 1.11 fold enrichment (6-mer frequency, TF over GST control); in [4], 1.11 fold enrichment (6-mer frequency, TF over GST control); in [6], 1.07 fold enrichment (6-mer frequency, TF over GST control); in experiment [7], 1.12 fold enrichment (6-mer frequency, TF over GST control); in experiment [8] it was 1.11 fold enrichment (6-mer frequency, TF over GST control).
Consider GAATCT, for which the binding signal is 1.03 fold enrichment (6-mer frequency, TF over GST control) in [1]; 1.15 fold enrichment (6-mer frequency, TF over GST control) in [2]; 1.04 fold enrichment (6-mer frequency, TF over GST control) in experiment [3]; 1.04 fold enrichment (6-mer frequency, TF over GST control) in experiment [4]; 1.06 fold enrichment (6-mer frequency, TF over GST control) in experiment [5]; 1.07 fold enrichment (6-mer frequency, TF over GST control) in experiment [6]. Also, the binding signal in experiment [7] was 1.1 fold enrichment (6-mer frequency, TF over GST control); in experiment [8], 1.08 fold enrichment (6-mer frequency, TF over GST control).
For the sequence CCTAGA, the binding signal in experiment [1] was 1.04 fold enrichment (6-mer frequency, TF over GST control); in experiment [9], 1.01 fold enrichment (6-mer frequency, TF over GST control); in [4], 1.02 fold enrichment (6-mer frequency, TF over GST control).
Take GGGTTT: the binding signal in experiment [1] is 1.17 fold enrichment (6-mer frequency, TF over GST control); in experiment [2] it was 1.1 fold enrichment (6-mer frequency, TF over GST control); in experiment [3], 1.1 fold enrichment (6-mer frequency, TF over GST control); in experiment [4], 1.1 fold enrichment (6-mer frequency, TF over GST control); in experiment [5], 1.11 fold enrichment (6-mer frequency, TF over GST control); in [6], 1.05 fold enrichment (6-mer frequency, TF over GST control). Besides, the binding signal in experiment [7] is 1.05 fold enrichment (6-mer frequency, TF over GST control); in experiment [8], 1.03 fold enrichment (6-mer frequency, TF over GST control).
As to GTTATC, the binding signal in experiment [1] is 1.12 fold enrichment (6-mer frequency, TF over GST control); in experiment [2] it was 1.07 fold enrichment (6-mer frequency, TF over GST control); in experiment [3] it was 1.1 fold enrichment (6-mer frequency, TF over GST control); in [4] it was 1.09 fold enrichment (6-mer frequency, TF over GST control); in [5], 1.12 fold enrichment (6-mer frequency, TF over GST control); in [6], 1.03 fold enrichment (6-mer frequency, TF over GST control). The binding signal in experiment [7] was 1.02 fold enrichment (6-mer frequency, TF over GST control); in experiment [8] it was 1.22 fold enrichment (6-mer frequency, TF over GST control).
For the sequence CATCGA, the binding signal in [1] was 1.12 fold enrichment (6-mer frequency, TF over GST control); in experiment [4] it was 1.12 fold enrichment (6-mer frequency, TF over GST control); in experiment [5] it was 1.16 fold enrichment (6-mer frequency, TF over GST control); in experiment [6] it was 1.09 fold enrichment (6-mer frequency, TF over GST control); in experiment [7], 1.03 fold enrichment (6-mer frequency, TF over GST control); in experiment [8] it was 1.03 fold enrichment (6-mer frequency, TF over GST control).
Turning to TAGTAA, the binding signal in [1] is 1.13 fold enrichment (6-mer frequency, TF over GST control); in experiment [2] it was 1.03 fold enrichment (6-mer frequency, TF over GST control); in experiment [4] it was 1.08 fold enrichment (6-mer frequency, TF over GST control); in [5], 1.03 fold enrichment (6-mer frequency, TF over GST control); in experiment [6], 1.02 fold enrichment (6-mer frequency, TF over GST control); in experiment [7], 1.07 fold enrichment (6-mer frequency, TF over GST control). In [8], the binding signal was 1.13 fold enrichment (6-mer frequency, TF over GST control).
Regarding GTTCCA, the binding signal in [1] was 1.12 fold enrichment (6-mer frequency, TF over GST control); in experiment [2], 1.03 fold enrichment (6-mer frequency, TF over GST control); in experiment [3], 1.01 fold enrichment (6-mer frequency, TF over GST control); in [4], 1.11 fold enrichment (6-mer frequency, TF over GST control); in experiment [5] it was 1 fold enrichment (6-mer frequency, TF over GST control); in experiment [6], 1.03 fold enrichment (6-mer frequency, TF over GST control). The binding signal in experiment [7] is 1.1 fold enrichment (6-mer frequency, TF over GST control); in experiment [8] it was 1.08 fold enrichment (6-mer frequency, TF over GST control).
